In PubChem BioAssay (NCATS):
Several values for one entry are separate records, joined by “and”; a condition that tells them apart may be missing. Identical values can stand only once. Inconclusive results are not listed. Activity calls are given as the source filed them. Unless noted, the call rests on the fitted dose curve; in most records, active means well fitted curve in the direction sought with a large enough effect; inconclusive means small, poorly fitted or top-dose-only effect, or another doubt; inactive means no such curve, though single readings can be large; an effect the other way counts as inactive or inconclusive.

Key:
[1] = Cell Viability - MRC5 (AID 434; calls by dose curve;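 further: potency means the concentration at half of the fitted maximal effect; cells exposed to compound for 40 hours at 37 °C; potency reflects cytotoxicity seen as loss of intracellular ATP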); details: MRC5 lung fibroblast viability, qHTS
Summary of the method: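 ATP luminescence read-out (CellTiter-Glo, 20 min RT) after 40 hr, 37 °C compound exposure of 1500 MRC5 cells/well. Data normalized to DMSO (basal) and 100 uM tamoxifen (100% inhibition); AC50 from standard Hill equation.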

[2] = target: Mitogen-activated protein kinase 10 (Mus musculus) (UniProt Q61831); assay: JNK3 AlphaScreen Assay (AID 530; active means well fitted curve in either direction with a large enough effect, not every such curve was filed as active;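 further: kinase came from lysate of stimulated human HepG2 cells; signal reports phosphorylation of biotinylated GST-cJun 1-79 at Ser73 with 10 µM ATP; on the % scale 0 is the no-effect control and ±100 the full control effect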); details: JNK3 lysate, c-Jun phosphorylation; series mostly up to 57.1 µM
Summary of the method: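 HepG2 lysate (IL-1b/TNFa pre-activated) + biotin-GST-cJun 1-79 + anti-pSer73 cJun; cpd titration, 15 min RT; ATP 10 uM start; Tris pH 7.6, MgCl2, DTT, vanadate; beads in EDTA buffer; AlphaScreen.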

[3] = Cell Viability - LYMP2-001 (AID 921); details: LYMP2-001 lymphoblastoid cell viability; series mostly up to 92.2 µM; further: nearly all actives have a fitted effect of over 70% in size; further: potency means the concentration at half of the fitted maximal effect
Summary of the method: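 qHTS, 1536-well; lymphoblastoid cells, 24 hr compound, 37 C; ATP by CellTiter-Glo, 30 min RT; luminescence; Hill-fit AC50.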

[4] = MultiTox-Fluor Cytotoxicity Assay - LYMP1-003 - Dead Cells (AID 961); details: LYMP1-003 lymphoblastoid cells, dead-cell protease fluorescence; series mostly up to 92.2 µM;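 further: 0% = DMSO and 100% = tetraoctylammonium bromide; nearly all actives have a fitted effect of over 70% in size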
Summary of the method: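 Human lymphoblastoid LYMP1-003 cells (2500/well) were treated with compounds for 16 hr at 37 C in complete medium. Dead-cell protease release was read by bis-AAF-R110 fluorescence (Ex/Em 485/520). AC50 came from Hill fits, normalized to DMSO and 15 uM tetraoctylammonium bromide.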

[5] = Cell Viability - LYMP2-011 (AID 969); details: LYMP2-011 lymphoblastoid cells viability; series mostly up to 92.2 µM;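 further: cells exposed to compound for 24 hours; nearly all actives have a fitted effect of over 60% in size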; further: potency means the concentration at half of the fitted maximal effect
Summary of the method: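 Luminescent ATP read-out (CellTiter-Glo, 30 min RT) after 24 hr compound exposure at 37 C in human lymphoblastoid cells, 2500 cells/well. Decreasing ATP indicates cytotoxicity; AC50 from standard Hill fit.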

[6] = Cell Viability - LYMP2-013 (AID 970); details: LYMP2-013 lymphoblastoid cells viability; series mostly up to 92.2 µM; further: nearly all actives have a fitted effect of over 55% in size; further: potency means the concentration at half of the fitted maximal effect
Summary of the method: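 CellTiter-Glo luminescence (cellular ATP) read after 30 min at RT. Cells: human lymphoblastoid line, 2500/well, 24 hr compound exposure at 37 C. Tetraoctylammonium bromide positive control; AC50 via standard Hill fit of qHTS titrations.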

[7] = Cell Viability - LYMP2-015 (AID 971); details: LYMP2-015 lymphoblastoid cell viability; series mostly up to 92.2 µM; further: nearly all actives have a fitted effect of over 55% in size; further: potency means the concentration at half of the fitted maximal effect
Summary of the method: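 qHTS cytotoxicity: 2500 cells/well, 5 hr 37 C, compound 24 hr 37 C, CellTiter-Glo 30 min RT, luminescence. Loss of ATP = toxicity; AC50 via standard Hill fit.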

[8] = Cell Viability - LYMP2-002 (AID 977); details: LYMP2-002 lymphoblastoid cell viability, qHTS; series mostly up to 92.2 µM;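 further: plate controls were DMSO only for no effect and 92 µM tetraoctylammonium bromide for full effect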
Summary of the method: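 Human lymphoblastoid cells, 2500/well, complete medium; 5 h 37 C settle; compound 24 h 37 C; CellTiter-Glo, 30 min RT; luminescence. Decrease in ATP = cytotoxicity; AC50 via Hill equation.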

[9] = Cell Viability - LYMP2-010 (AID 981); details: LYMP2-010 lymphoblastoid cell viability, qHTS; series mostly up to 92.2 µM;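 further: cells exposed to compound for 24 hours at 37 °C; nearly all actives have a fitted effect of over 55% in size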; further: potency means the concentration at half of the fitted maximal effect
Summary of the method: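 qHTS cytotoxicity, 1536-well: 2500 cells/well, 5 hr settle, 24 hr compound at 37 C, CellTiter-Glo 30 min RT, luminescence read. Decrease in ATP = toxicity; AC50 via standard Hill equation. Positive control tetraoctylammonium bromide.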

[10] = Cell Viability - LYMP2-018 (AID 985); details: LYMP2-018 lymphoblastoid cells, viability (qHTS); series mostly up to 92.2 µM;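 further: plate controls were DMSO only for no effect and tetraoctylammonium bromide at 92 µM for full effect; nearly all actives have a fitted effect of over 50% in size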
Summary of the method: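 2500 cells/well; 5 hr 37 C; cmpd 24 hr 37 C, complete medium; CellTiter-Glo 30 min RT; luminescence. Tetraoctylammonium bromide positive control. AC50 via Hill fit.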

[11] = Cell Viability - LYMP2-022 (AID 987); details: LYMP2-022 lymphoblastoid cell viability; series mostly up to 92.2 µM; further: nearly all actives have a fitted effect of over 55% in size; further: potency means the concentration at half of the fitted maximal effect
Summary of the method: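 Luminescent ATP read-out (CellTiter-Glo, 30 min, RT) after 24 hr, 37 C compound exposure of 2500 human lymphoblastoid cells/well in complete medium. Cytotoxicity taken as concentration-dependent ATP loss; AC50 from standard Hill equation.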

[12] = target: Vitamin D3 receptor (Homo sapiens) (UniProt P11473); assay: qHTS assay for small molecule antagonists of vitamin D receptor signaling (AID 588541; calls by dose curve;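 further: receptor activated by calcitriol during compound treatment; on the % scale 0 is the no-effect control and ±100 the full control effect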); details: HEK293T VDR-UAS-bla, beta-lactamase ratio, antagonist mode; series mostly up to 76.7 µM
Vitamin D3 receptor (Homo sapiens), sequence (P11473 whole entry, looked up): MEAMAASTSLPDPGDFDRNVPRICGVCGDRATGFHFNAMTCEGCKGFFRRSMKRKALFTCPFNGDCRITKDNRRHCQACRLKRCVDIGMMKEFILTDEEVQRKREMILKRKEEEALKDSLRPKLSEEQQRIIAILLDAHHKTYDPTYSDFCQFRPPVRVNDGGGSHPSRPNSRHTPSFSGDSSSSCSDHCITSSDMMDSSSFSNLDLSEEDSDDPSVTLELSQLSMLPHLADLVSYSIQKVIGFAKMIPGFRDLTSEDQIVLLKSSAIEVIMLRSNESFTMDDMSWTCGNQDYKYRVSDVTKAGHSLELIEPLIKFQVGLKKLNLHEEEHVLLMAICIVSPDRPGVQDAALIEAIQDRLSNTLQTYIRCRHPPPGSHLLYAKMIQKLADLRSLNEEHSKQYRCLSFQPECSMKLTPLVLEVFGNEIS
Summary of the method: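 VDR-UAS-bla HEK293T cells in 2% charcoal-stripped FBS were stimulated with 1-alpha,25-dihydroxyvitamin D3 (3 nM final) plus compound for 16 h at 37 C. The beta-lactamase CCF4 readout was normalized to 50 nM agonist and DMSO, and Hill fits gave IC50.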

[13] = target: Vitamin D3 receptor (Homo sapiens) (UniProt P11473); assay: qHTS assay for small molecule agonists of vitamin D receptor signaling (AID 588543; calls by dose curve;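 further: 0% = DMSO basal and 100% = reference agonist control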); details: HEK293T VDR-UAS-bla, beta-lactamase ratio, 16 h; series mostly up to 76.8 µM
Summary of the method: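 qHTS in agonist mode: compound titrations stimulate a VDR-driven β-lactamase reporter in HEK293T cells over 16 h at 37 °C. Response normalized to 50 nM 1α,25-dihydroxyvitamin D3 = 100%, DMSO = 0%; Hill fitting gives EC50 and maximal response.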

[14] = qHTS assay for small molecule antagonists of the retinoid-related orphan receptor gamma (ROR-gamma) signaling pathway - cell viability counter screen (AID 720652; active means well fitted curve in the direction sought with a large enough effect in the repeat runs; an effect the other way counts as inactive or inconclusive;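 further: CHO reporter cells with doxycycline-induced ROR-gamma expression; compound exposure lasted 16 hr before ATP read; on the % scale 0 is the no-effect control and ±100 the full control effect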); details: RORgamma reporter cell line viability counter screen; series mostly up to 92.2 µM
Summary of the method: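 CHO RORE-LUC/TET-ROR line, 1,000 cells/well, 37 C 5% CO2 5 hr; cpd or DMSO + doxycycline induction, 16 hr. CellTiter-Glo, 30 min RT, luminescence = ATP content.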

[15] = qHTS assay for small molecule activators of the human pregnane X receptor (PXR) signaling pathway (AID 720659; call rule not given here; further: 0% is about no effect); details: DPX-2 HepG2 CYP3A4-luciferase, 24 h; series mostly up to 92.3 µM
[16] = MultiTox-Fluor Cytotoxicity Assay - LYMP1-001 - Live Cells (AID 947); details: LYMP1-001 lymphoblastoid cells, live-cell protease fluorescence viability; series mostly up to 92.2 µM;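 further: 0% = DMSO only and full inhibition = tetraoctylammonium bromide control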
[17] = Cell Viability - LYMP1-003 - Assay at 40 hr (AID 964); details: LYMP1-003 lymphoblastoid viability; series mostly up to 92.2 µM; further: nearly all actives have a fitted effect of over 60% in size; further: potency means the concentration at half of the fitted maximal effect
Summary of the method: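 LYMP1-003 lymphoblastoid cells, 2500/well; 5 hr preincubation, 40 hr compound exposure, 37 C; CellTiter-Glo 30 min RT; luminescence; Hill-fit AC50. Positive control tetraoctylammonium bromide.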

[18] = Cell Viability - LYMP2-021 (AID 974); details: LYMP2-021 lymphoblastoid cells viability; series mostly up to 92.2 µM; further: potency means the concentration at half of the fitted maximal effect
Summary of the method: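 ATP luminescence (CellTiter-Glo, 30 min RT) after 24 h compound exposure at 37 C; 2500 human lymphoblastoid cells/well, 5 h settle beforehand. Cytotoxicity = concentration-dependent ATP drop, AC50 by Hill fit.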

[19] = target: Thyroid hormone receptor beta (Homo sapiens) (UniProt P10828); assay: qHTS assay for small molecule antagonists of thyroid hormone receptor beta signaling (AID 588547; active means well fitted inhibition curve with a large enough effect in the signal ratio, with a control signal flat, not every such curve was filed as active; the % refers to the signal ratio;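 further: cells stimulated with 0.4 nM T3 agonist during compound exposure; on the % scale 0 is the no-effect control and ±100 the full control effect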); details: TR-UAS-bla HEK293, beta-lactamase ratio, antagonist mode, 18 h
Thyroid hormone receptor beta (Homo sapiens), sequence (P10828 whole entry, looked up): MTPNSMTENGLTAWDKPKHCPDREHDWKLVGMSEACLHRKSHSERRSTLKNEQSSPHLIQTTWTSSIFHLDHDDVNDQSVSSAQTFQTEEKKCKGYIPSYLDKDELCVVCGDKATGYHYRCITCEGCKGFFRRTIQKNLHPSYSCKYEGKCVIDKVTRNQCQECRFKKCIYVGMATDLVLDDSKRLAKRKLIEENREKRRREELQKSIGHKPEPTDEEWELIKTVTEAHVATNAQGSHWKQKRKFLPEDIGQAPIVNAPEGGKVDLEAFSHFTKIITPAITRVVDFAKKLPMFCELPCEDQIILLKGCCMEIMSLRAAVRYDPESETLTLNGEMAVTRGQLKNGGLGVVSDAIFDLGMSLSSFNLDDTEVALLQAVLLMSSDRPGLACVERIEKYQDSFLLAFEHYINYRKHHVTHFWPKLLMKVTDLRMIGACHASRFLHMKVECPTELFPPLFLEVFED
Summary of the method: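 TR-UAS-bla GripTite HEK293 cells in 2% charcoal/dextran FBS medium; compounds 0.59 nM to 92 uM with T3 at 0.4nM final, 18 h at 37 C. Beta-lactamase read by CCF4 fluorescence (460/530 nm); Hill fits gave IC50 and efficacy.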

[20] = MultiTox-Fluor Cytotoxicity Assay - LYMP1-003 - Live Cells (AID 962); details: LYMP1-003 lymphoblastoid cells, MultiTox-Fluor live-cell protease fluorescence; series mostly up to 92.2 µM;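 further: cells exposed to compound for 16 hours at 37 °C; 0% = DMSO only and full loss = 92 µM tetraoctylammonium bromide; cytotoxic hits lower the live-cell protease signal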
Summary of the method: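 Readout: live-cell fluorescence (Ex/Em=405/510) from GF-AFC cleavage after 60 min MultiTox-Fluor reagent at room temperature. Lymphoblastoid LYMP1-003 cells, 16 hr compound treatment, 37 C. Concentration-response fitted to standard Hill equation for AC50.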

N#CCCCCC#N
inactive: Potency [1] > 92 µM | Potency [2] | Potency [3] | Potency [4] | Potency [5] | Potency [6] | Potency [7] | Potency [8] | Potency [9] | Potency [10] | Potency [11] | outcome [12] | outcome [13] | Potency [14] | outcome [15]

c1ccc(Nc2ccc(Nc3ccccc3)cc2)cc1
inactive: Potency [1] > 92 µM | outcome [16] | Potency [4] | Potency [17] | Potency [5] | Potency [7] | Potency [18] | Potency [8] | Potency [9] | Potency [10] | outcome [12] | outcome [13] | Potency [14]

CN1CSC(=S)N(C)C1
active: Potency [3] 12.6 µM | Potency [17] 39.8 µM | Potency [5] 39.8 µM | Potency [6] 39.8 µM | Potency [7] 31.6 µM | Potency [18] 39.8 µM | Potency [9] 20 µM | Potency [11] 10 µM
inactive: Potency [1] > 92 µM | Potency [4] | outcome [12] | outcome [13] | activity change % (negative = inhibition) [19] 21.7% and -19%

CN(C)C(=O)Nc1ccc(Cl)cc1
inactive: Potency [1] > 92 µM | Potency [2] | Potency [3] | outcome [16] | Potency [4] | outcome [20] | Potency [17] | Potency [5] | Potency [6] | Potency [7] | Potency [18] | Potency [9] | Potency [11] | outcome [12] | outcome [13] | activity change % (negative = inhibition) [19] -0.766% | Potency [14] | outcome [15]

C=CC#N
inactive: Potency [1] > 92 µM | Potency [2] | Potency [3] | outcome [16] | Potency [4] | outcome [20] | Potency [17] | Potency [5] | Potency [6] | Potency [7] | Potency [8] | Potency [9] | Potency [11] | outcome [12] | outcome [13] | activity change % (negative = inhibition) [19] -5.45% | Potency [14] | outcome [15]

CC(C)C#N
inactive: Potency [1] > 92 µM | Potency [2] | Potency [3] | Potency [4] | outcome [20] | Potency [6] | Potency [7] | Potency [18] | Potency [8] | Potency [9] | Potency [11] | activity change % (negative = inhibition) [19] -3.27% | Potency [14] | outcome [15]

N#CC(Br)Br
active: Potency [9] 50.1 µM
inactive: Potency [1] > 92 µM | Potency [2] | Potency [3] | outcome [16] | Potency [4] | outcome [20] | Potency [17] | activity change % (negative = inhibition) [19] 17% | outcome [15]

Cc1ccc(OP(=O)(Oc2ccc(C)cc2)Oc2ccc(C)cc2)cc1
inactive: Potency [1] > 92 µM | Potency [3] | outcome [16] | Potency [4] | outcome [20] | Potency [5] | Potency [6] | Potency [7] | Potency [18] | Potency [8] | Potency [9] | Potency [10] | Potency [11] | outcome [12] | outcome [13]

O=c1ccc(=O)[nH][nH]1
inactive: Potency [3] | outcome [16] | Potency [4] | outcome [20] | Potency [17] | Potency [5] | Potency [6] | Potency [7] | Potency [8] | Potency [9] | Potency [10] | Potency [11] | outcome [12] | outcome [13] | Potency [14] | outcome [15]
